rCAG binder: r(CAG) repeat RNA binding; TO-PRO-1 dye displacement fluorescence; inhibition, % at 3 µM; actives 1.3% (n = 370,000); AID 651821;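 active = inhibition above the plate cutoff, the mean of all test compounds on that plate plus 3 SD, cut at about 35% in these data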;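 also: 0% = DMSO alone and 100% = 100 µM mitoxantrone as full dye displacement; higher means more dye released from RNA so lower well fluorescence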
UHRF1 MBD2 ctr: UHRF1 methyl-DNA binding inhibition; AID 687016; UHRF1 binding to methylated oligo, TR-FRET; inhibition, % at 4.4 µM; Q96T88; actives 0.75% (n = 370,000); in the data active = inhibition above about 21%;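 also: UHRF1 SRA domain binding a hemimethylated CpG hairpin DNA probe; 0% = median of test compound wells and 100% = reference inhibitor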
LEDGF integ inh: blocks HIV-1 LEDGF/p75-dependent DNA integration | TR-FRET IN-LEDGF/p75 DNA integration, Eu/Cy5 | inhibition, % at 3.7 µM | actives 0.64% (n = 370,000);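 active = inhibition above the screen-wide mean plus 3 SD, cut at about 13% in these data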;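 also: signal is the Cy5 over europium emission ratio at 671 and 618 nm; 0% = plate median of compound wells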
DNMT1 inh: DNMT1 (human) enzyme inhibition | inhibition (reported as % activation of signal), % at 10 µM | actives 0.83% (n = 360,000) | DNMT1 molecular beacon, Hinp1I cleavage, fluorescence | P26358 | AID 588458; in the data active = inhibition above about 50%
MBD2 inh: blocks human MBD2 binding to methylated DNA; actives 0.31% (n = 370,000); AID 686964; TR-FRET, MBD2 binding to methylated oligonucleotide; Q9UBB5; inhibition, % at 4.4 µM; in the data active = inhibition above about 13%
Target sequence (Q9UBB5 whole entry, looked up): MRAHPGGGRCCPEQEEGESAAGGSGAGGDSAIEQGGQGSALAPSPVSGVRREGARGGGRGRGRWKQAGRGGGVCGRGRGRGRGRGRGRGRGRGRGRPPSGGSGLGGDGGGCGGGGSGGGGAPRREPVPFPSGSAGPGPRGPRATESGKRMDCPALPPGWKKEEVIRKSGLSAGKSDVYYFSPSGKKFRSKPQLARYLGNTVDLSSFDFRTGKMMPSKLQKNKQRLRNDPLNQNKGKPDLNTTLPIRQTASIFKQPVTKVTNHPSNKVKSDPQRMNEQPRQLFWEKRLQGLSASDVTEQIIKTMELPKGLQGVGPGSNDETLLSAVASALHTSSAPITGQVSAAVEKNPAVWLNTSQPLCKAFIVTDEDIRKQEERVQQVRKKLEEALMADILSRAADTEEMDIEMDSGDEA
PG9 Ab binder: binds the HIV-1 gp120 antibody PG9; TR-FRET gp120-PG9 antibody binding; inhibition, % at 6.7 µM; actives 0.43% (n = 360,000); in the data active = inhibition above about 8.5%
Numbers without * were called inactive; i = inactive; . = not tested or not shown. Hits are enriched below; roughly 3.5% of the tested compounds scored in any of these assays.

SMILES	rCAG binder	UHRF1 MBD2 ctr	LEDGF integ inh	DNMT1 inh	MBD2 inh	PG9 Ab binder
CC1CN(C(=O)c2cc([N+](=O)[O-])cc([N+](=O)[O-])c2)CC(C)O1 (stereo not given)	0	0	1	0	-7	1
CC(=O)/C=C1\OCc2ccccc21	2	19	2	.	9	0
CCOC(=O)C1CCCN(C(=O)CN2C(=O)/C(=C/c3ccc(OC)cc3)Oc3ccccc32)C1 (stereo not given)	4	22*	-2	-11	6	-1
COc1ccc(OCC(=O)Nc2ccccc2C(=O)Nc2ccc(C(=O)O)cc2)cc1	19	-1	1	0	-4	-3
CCOC(=O)c1c2c(n(C)c1C)C(=O)C(=O)c1ccc(Br)cc1-2	-1	0	7	88*	5	-1
O=C(/C=C/c1ccccc1)Nc1cccc(C(=O)O)c1	3	0	-1	2	-1	0
Nc1ccc2cc3[nH]c4cc(N)ccc4c3nc2c1	-75	i	0	194*	-96	-22
CCOC(=O)C1=C(C)N(C)C(=O)NC1c1c(C)nn(-c2ccc(C)cc2)c1Cl (stereo not given)	4	23*	0	-2	4	2
Cc1ccc2c(c1)C1(OCCCO1)C(=O)N2	-4	0	2	1	4	0
CCOc1cc(NC(=S)NCC2CCCO2)c(OCC)cc1NC(=O)c1ccccc1C (stereo not given)	-8	47*	1	-7	-1	-1
CCn1c2ccccc2c2cc(NC(=O)CSc3nnc(-c4ccc(OC)c(OC)c4)n3N)ccc21	-3	1	3	-20	1	0
Cc1ccccc1CNC(=O)CCn1nc(C)c2c(C)n(-c3ccccc3)nc2c1=O	-6	22*	1	2	10	0
CN(Cc1ccccc1)C(=O)CN(c1ccccc1Cl)S(C)(=O)=O	-3	1	4	3	1	-2
CCC(NC(=O)Nc1ccc(O)cc1)(C(F)(F)F)C(F)(F)F	5	9	15*	-3	-11	-5
CC(=O)NC1(C(F)(F)F)N=C(c2ccccc2)NC1=O (stereo not given)	-1	23*	-1	-3	3	1
O=C(CNC(=O)c1sc2ccccc2c1Cl)NCc1cccnc1	-3	-6	-1	0	1	0
COC(=O)c1cccc(NC(=O)/C=C/c2ccc([N+](=O)[O-])cc2)c1	8	-6	-2	-7	-5	-2
CCCN=C1N(C)C[C@@H]2[C@@H]3C(=O)N(C)C(=O)[C@@H]3[C@](Cc3ccccc3)(C(=O)OC)N12	1	-1	3	3	-2	-1
COc1ccc(/C=C/C(=O)NCC(=O)N2CCC(N(C)CCN3CCOCC3)CC2)cc1OC	0	22*	-1	-1	3	-3
COC(=O)c1ccc2nc(-c3cccc(Cl)c3)c(Cc3cccc(Cl)c3)n2c1	5	23*	1	.	5	0
Cc1ccc(-c2csc(NCCn3c(-c4ccncc4)nc4ccccc43)n2)cc1	4	22*	0	-7	-4	-3
O=C(O)c1ccccc1C(=O)c1cccs1	0	24*	1	1	8	-1
N#CCC(=O)Nc1ccc(C(=O)Nc2cccc(S(=O)(=O)N3CCCC3)c2)cc1	14	69*	1	-2	2	-1
COc1ccc(/C([O-])=C(/C(=S)Nc2ccc(C)c(C)c2)n2c[n+](C)c3ccccc32)cc1OC	4	26*	2	-13	4	-1
COC(=O)c1ccc(CN(c2ccccc2Cl)S(C)(=O)=O)cc1	-4	30*	-4	1	-5	-1
SMILES	rCAG binder	UHRF1 MBD2 ctr	LEDGF integ inh	DNMT1 inh	MBD2 inh	PG9 Ab binder
COc1ccc(-n2ccc(=O)c(C(=O)Nc3ccc(S(=O)(=O)Nc4nccs4)cc3)n2)cc1	18	-3	1	4	-1	-1
Cc1ccc(CNC(=O)OC(C)(C)C)c(/C=C/S(=O)(=O)NCCc2ccccc2)c1	2	2	4	.	6	.
CCOC(=O)c1nn(-c2ccc(F)cc2)c(=O)cc1OCC(=O)Nc1cccc(C)c1	-9	3	5	5	2	11*
COc1ccccc1CCNC(=O)c1c(N)[nH]c(C(=O)c2ccccc2)c1-c1ccc(Br)cc1	7	-2	1	.	-2	-1
CCC(C)NC(=O)c1ccccc1NC(=O)Nc1ccccc1 (stereo not given)	-2	27*	-1	0	2	-2
Cc1cc2c(c(=O)n1Cc1ccccn1)C(c1ccc3c(c1)OCO3)C(C#N)=C(N)O2 (stereo not given)	-2	-1	-3	-4	0	-1
Nc1c(C(=O)Nc2ccc(Br)cc2)sc2nc(N3CCOCC3)c3c(c12)CCCC3	9	-1	-1	50*	0	1
Cc1cccc(C(=O)Oc2ccc(/C=N/NC(=O)c3cc(O)cc(O)c3)cc2)c1	28	16	4	69*	3	-5
Cc1ccc(NC(=S)/C(C#N)=C2/Nc3ccccc3S2)cc1	92*	-2	4	-34	-5	-1
CSCCC(C(=O)Nc1c(C)cccc1C)N1CCN(C/C=C/c2ccccc2)CC1 (stereo not given)	0	0	5	-4	-1	0
COc1cccc(CNC(=O)C2CCCN(S(=O)(=O)c3c(C)noc3/C=C/N(C)C)C2)c1 (stereo not given)	24	3	9	-1	0	0
CCOC(=O)C1=NN(C(=O)Nc2ccc(OC)cc2)C2C(=O)N(c3cccc(C(F)(F)F)c3)C(=O)C12 (stereo not given)	54*	-3	1	-10	33*	0
COc1ccccc1C(=O)NCC(=O)N/N=C/c1ccc([N+](=O)[O-])cc1	0	25*	1	-1	-5	-3
CC1=NN(c2ccccc2)C(=O)/C1=C/c1c(O)n(-c2ccc(F)cc2)[nH]c1=O	91*	-8	2	-19	-2	-3
CSc1ccccc1C(=O)Nc1cccc(C(C)O)c1 (stereo not given)	-2	21*	-5	1	2	1
O=C(CCNC(=O)c1ccccc1Cl)Nc1ccc2c(c1)OCCO2	5	0	4	-3	-4	-1
CC[C@@H](CCC1CCCCC1)CN(c1ccccc1)S(C)(=O)=O	1	0	-2	.	-6	.
COc1ccc(S(=O)(=O)N(C)C[C@H]2OCc3cn(nn3)CCCC(=O)N([C@@H](C)CO)C[C@@H]2C)cc1	0	3	-4	0	1	1
COc1ccc(Cl)cc1NC(=O)CSc1nc2sccc2c(=O)[nH]1	45*	1	-7	-3	-3	-2
Clc1ccccc1Cc1noc(CN2CCN3CCCC3C2)n1 (stereo not given)	-2	29*	2	-2	4	1

Screens as filed in PubChem.
